Only some compounds are listed: those with a hit (about 3.5% of all), similar ones and a draw of the others.
FBW7 act: activators of human E3 ligase FBW7 | AID 1259310 | Q969H0 | 0.13% of 650,000 active | normalized activity (activation), % at 26.1 µM | AlphaScreen FBW7–phospho-cyclin E peptide binding, activator screen; in the data active = normalized activity above about 1.9%;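 also: purified mutant Fbw7 with reduced substrate affinity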
Target sequence (Q969H0 whole entry, looked up): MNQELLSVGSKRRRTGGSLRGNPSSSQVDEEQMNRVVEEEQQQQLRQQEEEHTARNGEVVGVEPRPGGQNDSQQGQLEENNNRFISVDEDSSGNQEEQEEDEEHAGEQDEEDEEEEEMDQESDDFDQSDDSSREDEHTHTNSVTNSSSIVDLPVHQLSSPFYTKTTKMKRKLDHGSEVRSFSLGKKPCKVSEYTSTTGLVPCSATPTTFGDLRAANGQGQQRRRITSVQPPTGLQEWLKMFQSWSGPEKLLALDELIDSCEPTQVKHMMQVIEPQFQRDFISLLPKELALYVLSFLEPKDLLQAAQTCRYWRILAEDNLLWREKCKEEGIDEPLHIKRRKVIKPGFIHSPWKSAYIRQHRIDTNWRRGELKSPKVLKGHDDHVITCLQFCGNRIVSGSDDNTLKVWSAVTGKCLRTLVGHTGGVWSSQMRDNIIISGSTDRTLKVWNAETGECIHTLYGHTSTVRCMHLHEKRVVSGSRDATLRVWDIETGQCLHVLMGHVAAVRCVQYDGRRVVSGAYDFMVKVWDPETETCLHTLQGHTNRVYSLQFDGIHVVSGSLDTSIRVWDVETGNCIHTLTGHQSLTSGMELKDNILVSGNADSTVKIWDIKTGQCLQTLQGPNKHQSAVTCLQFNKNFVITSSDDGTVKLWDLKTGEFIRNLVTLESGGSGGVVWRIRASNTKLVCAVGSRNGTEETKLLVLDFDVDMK
MITF inh: blocks human microphthalmia-associated transcription factor | AID 1259374 | 0.91% of 650,000 active | inhibition, % at 2.6 µM | AlphaScreen MITF homodimerization, bead proximity signal | O75030; in the data active = inhibition above about 50%;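 also: 0% = vehicle wells with protein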
GPR151 activ: activates the human receptor GPR151. 1% of 650,000 active. activation, % at 11.2 µM. PathHunter beta-arrestin GPR151 cells, luminescence. Q8TDV0; in the data active = activation above about 4.9%;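 also: 0% = median of compound wells and 100% = cells with positive control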
TEAD-YAP inh: TEAD-YAP interaction inhibition; HEK-TIYL cells, TEAD-Gal4/YAP UAS-luciferase luminescence; inhibition, % at 9.12 µM; 1.4% of 640,000 active; AID 1259422; in the data active = inhibition above about 32%;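 also: 0% = median of test compound wells and 100% = reference inhibitor wells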
* marks the source's active call; other numbers are inactive results; . = no result shown.

SMILES | FBW7 act | MITF inh | GPR151 activ | TEAD-YAP inh
COC(=O)C1=C(C)NC2=C(C(=O)CC(C)(C)C2)C1c1ccc(C)o1 (configuration not stated) | 0 | 6 | 0 | 12
Cc1ccc(C2CC(c3ccc(F)cc3)=NN2c2ccccc2)o1 (configuration not stated) | 1.9* | -22 | 0 | -2
C=CCNC(=O)COc1ccc(S(=O)(=O)NC(C)c2ccccc2)cc1Cl (configuration not stated) | 0 | 0 | 2 | 0
CCCc1[nH]n(-c2ccc(F)cc2)c(=O)c1C=NCCN1CCN(C(=O)c2ccccc2)CC1 | 0 | 10 | 0 | 9
COC(C(=O)Nc1ccccc1C(=O)O)c1ccccc1 (configuration not stated) | 0 | 12 | 0 | 4
CC1(C(=O)NC2CCCCCCC2)Cc2ccccc2C(=O)N1CCCN1CCOCC1 (configuration not stated) | 0 | 1 | 1 | 3
O=C(N/N=C/c1cc([N+](=O)[O-])ccc1O)c1cccnc1 | -2 | 99* | -3 | 16
Clc1ccccc1CN1CCC(N2CCCCC2)CC1 | 0 | -4 | -1 | 6
CCCCN(C)C(=O)CSc1nc2ccccc2c(=O)n1CC1CCC(C(=O)NCCc2ccccc2)CC1 (configuration not stated) | 1.9* | 20 | -2 | -19
Cc1ccc(-n2c(-c3ccco3)n[nH]c2=S)cc1C | 0 | 2 | 1 | -5
CC(=O)Nc1cc(CNCc2ccc3c(c2)OCCO3)cc(C(=O)N2CCCC2)c1 | 0 | 15 | 1 | 9
CCOC(=O)c1c(C)[nH]c(C(=O)C(C)Nc2ccc(OC)c(OC)c2)c1C (configuration not stated) | 0 | 42 | -2 | 43*
c1cc(-n2cnc(N3CCOCC3)n2)ccc1Nc1ncc2ccc(-c3cn[nH]c3)cc2n1 | 1 | 18 | 0 | 96*
N=C1/C(=C\c2ccc([N+](=O)[O-])o2)C(=O)N=C2SC(N3CCCCC3)=NN12 | 0 | 67* | -1 | -1
Cc1cc(C)c(C#N)c(SCc2nc3ccccc3[nH]2)n1 | 0 | -2 | 0 | -54
Cc1ccc(/C=c2\sc3nc4ccccc4n3c2=O)s1 | 0 | -5 | -1 | 54*
CC1=NN(c2cccc(C(=O)O)c2)C(=O)/C1=C\c1ccc(-c2cccc(C(=O)O)c2)o1 | -1 | 62* | 2 | -20
CNS(=O)(=O)c1ccccc1Nc1cc(Nc2cc(-c3cncnc3)nc(C)n2)ncc1C(F)(F)F | 0 | 3 | 2 | 68*
CCN(CC)c1nc(SC)nc(Cl)c1Cc1ccc(OC)cc1 | 0 | 7 | 0 | -22
Cc1cccc(Cc2cnc(NC(=O)COc3ccccc3C)s2)c1 | 0 | -2 | 1 | 54*
C/C(=N/NC(=O)c1n[nH]c2c1CCC2)c1cccc(O)c1 | 0 | -1 | 1 | 40*
Cc1nc2ccccc2n1CC1CCN(C(=O)Nc2ccccc2)CC1 | 0 | 43 | 1 | -1
CN(C)c1ccc(/C=c2\sc3nc4ccccc4n3c2=O)cc1 | 0 | -10 | -1 | 74*
O=C(Nc1cccc(-n2cnnn2)c1)C1CCCN(Cc2ccccc2)C1 (configuration not stated) | 0 | -4 | -1 | 2
CCn1cc(C(=O)N2CCN(c3ccccc3OC)CC2)c(=O)c2ccc(C)nc21 | 0 | 1 | 0 | -1
SMILES | FBW7 act | MITF inh | GPR151 activ | TEAD-YAP inh
O=[N+]([O-])c1ccc2c(c1)C1C=CCC1C(c1ccc(S(=O)(=O)N3CCOCC3)cc1)N2 (configuration not stated) | 0 | 5 | 0 | 42*
O=C(COc1ccccc1)NC(c1ccco1)c1cc(Cl)c2cccnc2c1O (configuration not stated) | 0 | 25 | -1 | 85*
COc1ccc(C(=O)C2CCCN(Cc3ccc(N4CCNC4=O)cc3)C2)cc1OC (configuration not stated) | 0 | 15 | 0 | -4
CCN(CC)c1ccc(C(NC(=O)C(C)C)c2ccc3cccnc3c2O)cc1 (configuration not stated) | -1 | 20 | -1 | 74*
COc1ccc(C(=O)c2ccc(Br)c([N+](=O)[O-])c2)cc1 | 0 | 35 | 0 | 64*
O=C(O)CC1Nc2c3ccccc3nc(=S)n2C1=O (configuration not stated) | 0 | 4 | 4 | -10
O=C(CN1CCN(S(=O)(=O)c2ccc(Cl)cc2)CC1)c1ccc(O)c(O)c1 | 0 | 82* | -1 | -3
CCN(CC)S(=O)(=O)c1ccc(N2CCN(c3ccccc3OC)CC2)c(N)c1 | 0 | 4 | 1 | 33*
CC[n+]1c(-c2ccc(C)cc2)csc1Nc1ccc(NC(C)=O)cc1 | 0 | 12 | 1 | 62*
COc1ccc(OC)c(NC(=O)C2CCCC2)c1 | 25* | 8 | 0 | -3
Cc1csc(C(=O)O)c1NC(=O)c1ccc(F)cc1 | 0 | -1 | 1 | -2
COc1ccccc1NC(=O)C1=C(C)NC(SCC(=O)c2ccc(F)cc2)=C(C#N)C1c1ccco1 (configuration not stated) | 1 | 3 | -1 | -16
Cc1ccccc1NC(=O)Cn1nnc(C(=O)NCc2cccs2)c1N | 0 | -12 | -1 | 46*
O=C(O)c1cccc(COc2ccccc2Br)c1 | 0 | -4 | -10 | 65*
CCCNc1nc(-c2ccc(OC)nc2)nc2c1ncn2-c1ccsc1 | 1 | 7 | 1 | 51*
COc1ccc(C2=CC(c3cc(OC)ccc3OC)n3ncnc3N2)cc1 (configuration not stated) | 0 | 0 | -1 | 50*
c1ccc2[nH]c(CNc3nc(Nc4ccc(-n5ccnc5)cc4)nc4c3ncn4-c3ccsc3)nc2c1 | 0 | 3 | -2 | 65*
CCCNC(=O)C/C(C)=N/NC(=O)c1ccc(OC)c(OC)c1 | 0 | -11 | -1 | 34*
Cc1ccc(-n2c(=O)[nH]cc(C(=O)Nc3ccccc3C)c2=O)cc1C | 0 | 7 | 0 | 3
CCOC(=O)c1c(-c2ccc(C)cc2)csc1NC(=O)c1ccc2cc(OC)ccc2c1 | 0 | -22 | 1 | 11
CCCN(CCC)C1=CC(=O)C(C)=C(C)C1=O | 0 | 39 | 0 | 0
Cc1ccc(S(=O)(=O)N(CCO)Cc2cc3cc4c(cc3[nH]c2=O)OCCO4)cc1 | 0 | 7 | 2 | -43
C=CC1=C(C)c2cc3[n-]c(cc4nc(cc5[n-]c(cc1n2)c(C)c5CCC(=O)O)C(CCC(=O)O)=C4C)c(C)c3C=C.[Zn+2] | 0 | 26 | -1 | .
O=C(NC1CS(=O)(=O)CC1Cl)c1ccco1 (configuration not stated) | 0 | 19 | 2 | 12
COc1ccc(NC(=O)COc2ccc(C#N)cc2)c(OC)c1 | 0 | -3 | -1 | -5
Oc1ccccc1CNC1CCN(Cc2ccccc2)CC1 | 0 | 2 | 2 | 18
CC(=O)Nc1ccc(-c2csc(C)n2)cc1 | 0 | -2 | -3 | -49
CCOc1ccc(N/C=C/C(=O)c2ccc(OC)cc2)c([N+](=O)[O-])c1 | 0 | -4 | 0 | 43*
Cc1ccc(-c2nc(-c3ccccn3)no2)cc1Cl | 0 | -1 | -11 | 84*
